The full list was thinned out, with hits kept by preference.
CHX counter – counter-screen for Shiga toxin inhibitors: cycloheximide protein synthesis inhibition; cell reporter, cycloheximide protein synthesis inhibition counterscreen; max response, %; 300,000 compounds, 12% hits; AID 2314; in the data active = max response mostly above about 13%, no sharp cut-off; inactive = mostly below about 14%; also: read at 38.3 µM for the half of the compounds with a filed dose; 0% is about no effect
Shiga inhibitor – inhibitors of Shiga toxin in Vero cells; inhibition, % at 38.7 µM; 290,000 compounds, 9.2% hits; Vero cells, Shiga toxin protein synthesis inhibition reporter; in the data active = inhibition mostly above about 28%, no sharp cut-off; inactive = mostly below about 43%; also: 0% is about no effect
TbPYK inhibitor – inhibitors of Trypanosoma brucei pyruvate kinase | TbPYK enzyme, Kinase-Glo Plus ATP luminescence, 45 min | Potency, µM (doses to about 76.8 µM), inactives show at the highest dose activity, negative = inhibition, actives largely listed as inhibitors | 410,000 compounds, 0.12% hits | AID 624173; active = well fitted curve in the direction sought with a large enough effect; inconclusive = small, poorly fitted or top-dose-only effect, or another doubt; inactive = no such curve, though single readings can be large; an effect the other way counts as inactive or inconclusive; also: potency is read from the fitted curve at half-maximal effect; % is scaled to controls: 0 for no effect and ±100 for the full control effect; nearly all actives have a fitted effect of over 50% in size
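T. brucei PYK with substrate was exposed to pin-transferred compounds across a concentration series, then started with 130 uM ADP (final). After 45 min at room temperature, Kinase-Glo Plus luminescence was read, normalized and curve-fitted.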
NS1 function inh – influenza NS1 inhibition | AID 2326 | Potency, µM (titrated, usually from 46.1 µM), inactives show at the top dose activity, positive = more growth | 270,000 compounds, 0.4% hits; also: potency is read from the fitted curve at half-maximal effect; actives are rising curves; nearly all actives have a fitted effect of over 50% in size
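Growth recovery, yeast-based: influenza A NS1 expressed in S. cerevisiae causes slow growth, and suppressors are detected by OD600. The parent strain without NS1 is used as positive control.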
LmPK inh – LmPK (Leishmania mexicana) enzyme inhibition; Q27686; purified LmPK, Kinase-Glo ATP luminescence, 1 h; Potency, µM (titrated, usually from 57.5 µM), without a hit: at the highest dose activity change, negative = inhibition, actives largely listed as inhibitors; 290,000 compounds, 0.37% hits; active = well fitted curve in the direction sought with a large enough effect; inconclusive = small, poorly fitted or top-dose-only effect, or another doubt; inactive = no such curve, though single readings can be large; an effect the other way counts as inactive or inconclusive; also: potency is read from the fitted curve at half-maximal effect; % is scaled to controls: 0 for no effect and ±100 for the full control effect
Target sequence (Q27686 whole entry, looked up): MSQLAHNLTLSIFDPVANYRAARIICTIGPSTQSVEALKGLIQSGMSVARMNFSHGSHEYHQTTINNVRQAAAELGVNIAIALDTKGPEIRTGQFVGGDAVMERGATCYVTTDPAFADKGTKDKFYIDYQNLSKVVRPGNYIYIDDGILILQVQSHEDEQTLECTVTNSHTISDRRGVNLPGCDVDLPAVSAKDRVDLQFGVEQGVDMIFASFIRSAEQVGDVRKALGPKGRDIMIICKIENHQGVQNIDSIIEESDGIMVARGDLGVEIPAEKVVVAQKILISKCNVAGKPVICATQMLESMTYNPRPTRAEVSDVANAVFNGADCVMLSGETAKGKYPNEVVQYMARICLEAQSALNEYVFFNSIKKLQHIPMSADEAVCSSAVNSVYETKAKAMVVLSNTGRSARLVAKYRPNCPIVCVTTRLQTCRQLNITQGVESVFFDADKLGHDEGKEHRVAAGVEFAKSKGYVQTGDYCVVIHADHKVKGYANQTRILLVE
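ATP generated from ADP (0.1 mM) and PEP (0.5 mM) by 0.1 nM LmPK over 1 h at room temperature (pH 7.2 imidazole buffer) was detected by coupled luciferase luminescence. Values were normalized to uninhibited and no-enzyme wells.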
SARS PLpro yeast – blocks SARS-CoV papain-like protease in a yeast assay; 330,000 compounds, 0.19% hits; S. cerevisiae expressing SARS-CoV PLpro, growth rescue; Potency, µM (titrated, usually from 32.9 µM), inactives show top-dose activity, positive = growth rescue, hits mostly activators; AID 485353; also: potency is read from the fitted curve at half-maximal effect; 0% is about no effect; nearly all actives have a fitted effect of over 55% in size
* hit, by the source's call; ? = inconclusive; . = not tested or not shown; + = active, no number; [ ] = dose if it differs, or a comment. Unless noted, calls follow the shape of the full dose curve.

SMILES	CHX counter	Shiga inhibitor	TbPYK inhibitor	NS1 function inh	LmPK inh	SARS PLpro yeast
O=C(N/N=C/c1c(O)n(C2CCCCC2)c(=S)[nH]c1=O)c1ccccc1	22	48*	-2%	16%	-5%	-3%
COc1ccc(C(=O)/C=C/Nc2ccccn2)c(OC)c1	52*	57*	-3%	-46%	-9%	-3%
CCOC(=O)c1[nH]c2ccc(OCC)cc2c1NC(=O)CN1CCN(c2ccccc2)CC1	28*	60	-5%	-4%	-1%	4%
C=CCc1ccc(OC(=O)NC2CCCCC2)c(OC)c1	28*	71*	-2%	-2%	6%	-1%
CN1CCC(Nc2ncc3ncnc(Nc4ccc(F)c(Cl)c4)c3n2)CC1	-2	-6	9%	.	.	.
O=C(/C=C/c1ccccc1)Nc1ccc2c(c1)C(=O)NC2=O	19*	37	2%	3%	2%	1%
COc1cc(S(=O)(=O)N2CCN(C(=O)c3ccco3)CC2)ccc1Cl	-2	.	3%	9%	8%	2%
O=C(O)CCc1ccc(-c2ccc(Br)cc2)n1-c1cccc(O)c1	32*	87*	-3%	-3%	-2%	-1%
COc1ccc(C2CC(=O)N(CC(=O)NCC3CCCO3)c3ccccc3S2)cc1 (configuration not stated)	34*	72	4%	.	6%	0%
CC(C)(C)n1cc(S(=O)(=O)c2ccccc2)[nH]c1=O	16	-3	-11%	-2%	1%	-1%
O=C(O)c1cc(=O)c2c3nc4ccccc4oc-3cc(=O)c2[nH]1	.	.	-12%	.	.	.
COc1cc(C(C)=O)ccc1O	.	.	-7%	.	.	-3%
CCOC(=O)CNC(=O)/C=C/c1ccc2c(c1)OCO2	18*	29	5%	.	-1%	0%
CC1(C(=O)NS(C)(=O)=O)CCN1C(=O)Cc1ccc(-c2ccccc2)cc1 (configuration not stated)	.	.	-7%	.	.	.
S=C(Nc1ccc2c(c1)OCCO2)Nc1ccc2c(c1)OCO2	57*	120*	-2%	.	-2%	0%
O=S1(=O)N[C@H](Cc2ccccc2)COc2cccc(N3CCSCC3)c21	.	.	1%	.	.	.
O=S(=O)(c1cccs1)N1CCCCC1	.	.	-1%	.	.	.
COc1ccccc1-c1cc(NC(C)=O)c2ncc(-c3cccc(C(C)=O)c3)n2c1	.	.	-1%	.	.	.
O=C(Nc1cccnc1)Nc1ccc(F)c(Cl)c1	15*	26	-13%	.	-4%	-7%
COc1ccc(Cn2c(C(=O)O)c(CNCCc3cc(OC)ccc3OC)c3ccc(C)cc32)cc1	.	.	3%	.	.	.
Cc1ccccc1NC(=O)c1ocnc1C	1	0	0%	5%	-1%	-6%
Cc1ccc(C(=O)NNC(=O)c2cc(OCC(F)(F)F)ccc2OCC(F)(F)F)cc1	18	-9	0%	-11%	-1%	1%
COC(=O)c1ccc(CSc2nc3ccc(S(N)(=O)=O)cc3[nH]2)cc1	11	18	2%	7%	-2%	6%
CN1CCN(c2ccc(NC(=O)c3ccccc3Br)cc2)CC1	18*	+	-6%	-11%	-1%	4%
C/C(CC(=O)NCc1ccccc1Cl)=N/NC(=O)c1ccccn1	25*	79*	-3%	4%	2%	-2%
SMILES	CHX counter	Shiga inhibitor	TbPYK inhibitor	NS1 function inh	LmPK inh	SARS PLpro yeast
CCN(CC(=O)Nc1ccc2c(c1)OCCO2)C(=O)COc1ccc(C(C)=O)cc1	.	.	-15%	.	.	.
CCOc1ccc2nc(NC(=O)CCC(=O)c3cccs3)sc2c1	30*	87*	-11%	1%	-2%	-7%
CC(=O)c1c(C)[nH]c(C(=O)Nc2ccc(N3CCCCCC3)cc2)c1C	.	.	-20%	.	.	.
O=C(O)CCn1cc(C=C2C(=O)NC(=S)NC2=O)c(-c2cccc(Cl)c2)n1	-1	-9	11µM*	7%	7%	0%
O=C(c1ccccc1)C(O)C(c1ccccc1)N1CCOCC1 (configuration not stated)	-6	-7	-3%	-2%	8%	0%
COc1ccccc1NC(=S)N1CCCCCC1	0	7	7%	1%	-5%	0%
